Our source for the composite z-score values is PubChem BioAssay.

SMILES strings stand for the structures.

The test system of this experiment is Human papillomavirus type 1a E7 protein (residues 1-88). Put plainly: HPV1a E7 small-molecule binders, primary screen, biochemical, small-molecule microarray, residues 1-88, 635 nm (AID 1129). As to conditions: small-molecule microarray binding, fluorescence 635 nm; higher = more signal.
`CCOC(=O)C[C@H]1[C@H](OC(=O)c2ccccc2-c2ccccc2)[C@@H](NC(=O)c2ccc(-c3ccccc3)cc2)c2cc(OCCCO)ccc2N1C(=O)c1ccc2ccccc2n1` showed a composite z-score of 0.472. With `CCCC[C@@H](O)C1=C(COc2ccccc2)C[C@H]2C(=O)N(C)C(=O)[C@H]2[C@H]1CO`, the composite z-score was -0.231. `COCCOC(=O)N1C(=O)[C@@]2(c3cc(C#Cc4ccc(OC)cc4)ccc31)[C@H](C(=O)Nc1nc3ccccc3s1)[C@H]1C(=O)O[C@H](c3ccccc3)[C@H](c3ccccc3)N1[C@@H]2c1ccc(O)cc1` displayed a composite z-score of 1.13. `COC1OC[C@]2(C)[C@H]3C4=C(CN2C(=O)OC(C)(C)C)[C@H](C)C(CO)C(CO)C4CC[C@@H]13` (stereo not given in full): the composite z-score was found to be 1.24. With `COCCCNC(=O)[C@]1(CCS(=O)(=O)c2ccccc2)N=C(c2ccc(OCCCO)cc2)O[C@@H]1c1ccccc1N=[N+]=[N-]`, the composite z-score is 1.22.

Take `CCCNC(=O)[C@@]1(c2ccc([N+](=O)[O-])cc2)CC(=O)N(C2CCCCC2)[C@@H]1c1ccc(CO)cc1`: the composite z-score is 1.24. Take `[N-]=[N+]=NCc1ccccc1C[C@@]1(C(=O)N2CCOCC2)N=C(c2ccc(OCCCO)cc2)O[C@@H]1c1ccccc1`: the composite z-score worked out at 1.18. Compound `NC(N)=NCCCn1cc(CNC(=O)[C@@H](N)Cc2ccccc2)nn1` returned a composite z-score of -0.505. With `COC(=O)[C@@]1(Cc2ccc(OC)cc2)[C@H]2c3cc(C(=O)N(C)C)n(CCO)c3C[C@H]2CN1C(=O)c1ccccc1`, the composite z-score came out at 0.498. `COCCCNC(=O)[C@@]1(Cc2ccccc2CN=[N+]=[N-])N=C(c2ccc(OCCCO)cc2)O[C@H]1c1ccccc1`: the composite z-score was 1.23. As to `C=C[C@@H](OC)[C@H](OC(=O)Nc1ccc(SC)cc1)c1ccc(O)c(F)c1`, the composite z-score turned out to be 1.23.

Take `CCCCCCCCCCC(O)C1C=CC2C(=O)N(C)C(=O)C2N1Nc1ccc([N+](=O)[O-])cc1[N+](=O)[O-]` (stereo not given): the composite z-score came to 1.21.

With `O=C(NCc1ccccc1)[C@@H]1c2ccccc2C(=O)N(Cc2ccccc2C(F)(F)F)[C@H]1c1ccc(CO)cc1`, the composite z-score stood at 0.334. Consider `COCCOC(=O)N1C(=O)[C@@]2(c3cc(C#CCCO)ccc31)[C@H](C(=O)Nc1nc3ccccc3s1)[C@H]1C(=O)O[C@H](c3ccccc3)[C@H](c3ccccc3)N1[C@@H]2c1ccccc1OCCO`, for which the composite z-score worked out at 1.2.

The compound `COCCOC(=O)N1C(=O)[C@@]2(c3cc(C#CCC(C(=O)OC)C(=O)OC)ccc31)[C@H](C(=O)N1CCc3cc(OC)c(OC)cc3C1)[C@H]1C(=O)O[C@H](c3ccccc3)[C@H](c3ccccc3)N1[C@@H]2c1ccc(OCCO)cc1` gave a composite z-score of 1.2.

Regarding `COc1ccc(CCNC(=O)[C@@]2(Sc3ccc(C)cc3)CC(=O)N(C3Cc4ccccc4C3)[C@@H]2c2ccc(CO)cc2)cc1`, the composite z-score came out at 1.21. The compound `CC1=C([C@H](O)CCc2ccccc2)[C@H](CO)[C@@H]2C(=O)N(C)C(=O)[C@@H]2C1` had a composite z-score of -0.183. `COc1ccccc1CN1C(=O)c2ccccc2[C@@]2(Cc3ccccc3N(CC(F)(F)F)C2=O)[C@@H]1c1ccc(CO)cc1` registered a composite z-score of 0.232. `CC(C)(C)OC(=O)CC[C@]1(C(=O)NCc2ccccc2)N=C(c2ccc(OCCCO)cc2)O[C@H]1c1ccccc1CN=[N+]=[N-]` gave a composite z-score of 1.23. `O=C(NCC(F)(F)F)[C@@H]1c2ccccc2C(=O)N(Cc2ccc(OC(F)(F)F)cc2)[C@H]1c1ccc(CO)cc1`: the composite z-score was -0.0826. `COc1ccc([Si](C)(C)[C@H]2[C@H](CCn3cc([C@H](O)c4ccccc4)nn3)O[C@@]3(C(=O)N(Cc4ccc(N5C(=O)c6cccc7cccc5c67)cc4)c4ccccc43)[C@@H]2C)cc1` displayed a composite z-score of 0.0893. Consider `CCCCCCc1nc(C2CC2)cc2c1[Si](C(C)C)(C(C)C)O[C@H]2c1ccccc1`, for which the composite z-score was -0.873. On to `COc1cc2c(cc1OC)CN(C(=O)[C@@H]1[C@H]3C(=O)O[C@H](c4ccccc4)[C@H](c4ccccc4)N3[C@H](c3ccc(OCCO)cc3)[C@@]13C(=O)Nc1ccccc13)CC2`, for which the composite z-score stood at 1.25. Regarding `CCOC(=O)C[C@H]1[C@H](OC(=O)c2ccc(C(=O)c3ccccc3)cc2)[C@@H](NC(=O)Cc2ccc(OC)cc2)c2cc(OCCCO)ccc2N1C(=O)c1ccccc1`, the composite z-score is 0.498.

Consider `Cc1cc(C)c(C(O)C2C=CC3C(=O)NC(=O)C3N2Nc2ccc(Cl)cc2Cl)c(C)c1` (stereo not given), for which the composite z-score turned out to be 1.22.
